USP30 block = blocks human USP30 ubiquitin-rhodamine cleavage. Q70CQ3. purified USP30, Ub-rhodamine cleavage fluorescence. inhibition, % at 25 µM. 5.3% of 47,000 active. AID 1645860
USP28 block = blocks human USP28 ubiquitin-rhodamine cleavage; purified USP28, Ub-rhodamine cleavage fluorescence, 30 min; inhibition, % at 25 µM; 3% of 47,000 active
USP8 block = inhibitors of human USP8 deubiquitinase; purified USP8, Ub-rhodamine cleavage fluorescence, 30 min; 4.2% of 47,000 active; P40818; inhibition, % at 20 µM; AID 1645853
USP17 inh = blocks human USP17 ubiquitin-rhodamine cleavage; A8MUK1; purified USP17, Ub-rhodamine cleavage fluorescence, 3 h; inhibition, % at 50 µM; 6.5% of 47,000 active; AID 1645855
USP10 inh = inhibitors of human USP10 deubiquitinase; purified USP10, Ub-rhodamine fluorescence, 60 min; 1.1% of 47,000 active; Q14694; inhibition, % at 20 µM; AID 1645856
USP7 block = blocks human USP7 ubiquitin-rhodamine cleavage. Q93009. purified USP7, Ub-rhodamine cleavage fluorescence. inhibition, % at 20 µM. 0.3% of 47,000 active
Numbers without * were called inactive; i = inactive. This is a sample that favours compounds with a hit; in the whole collection about 13% have one here. Rule as the data show it: active = inhibition above about 30%; inactive = the rest.

SMILES | USP30 block | USP28 block | USP8 block | USP17 inh | USP10 inh | USP7 block
Cc1c(CC(=O)N2CCN(c3ccccc3)CC2)c(=O)oc2c(C)c(O)ccc12 | 23 | 5 | 31* | 8 | 13 | 7
Cc1noc(-c2cccn(Cc3noc(-c4ccccc4C)n3)c2=O)n1 | 1 | 0 | -10 | 6 | -4 | 0
Cc1cccc(NC(=O)Cn2c(=O)n(Cc3ccc(C(=O)NC4CCN(Cc5ccccc5)CC4)cc3)c(=O)c3ccccc32)c1 | -250 | -66 | -9 | -10 | -5 | 3
CCOC(=O)C(Cc1ccccc1)NC(=O)Cn1nnc(-c2ccccc2)n1 (centres undefined) | 35* | 15 | -12 | 27 | 4 | 2
COc1ccc(C(=O)CSc2ccc3nnc(-c4cccc(F)c4)n3n2)cc1 | -31 | -27 | 0 | -13 | 0 | 4
CC(=O)Nc1ccc(CN2CCN(c3cnn4c(C5CC5)nnc4c3)CC2)cc1 | 33* | 10 | 18 | 10 | 2 | 7
Cc1cc(C(=O)COC(=O)c2cc(=O)[nH]c3ccccc23)c(C)n1CC(F)(F)F | -52 | -11 | -12 | -9 | 1 | 1
O=C(Cn1cc(S(=O)(=O)N2CCCCC2)ccc1=O)Nc1ccccc1 | 8 | 12 | 2 | 25 | 5 | 3
Cc1ccccc1C1CC(=O)Nc2c1c(C)nn2-c1ccc2nnc(C)n2n1 (centres undefined) | 29 | 18 | 2 | 11 | 3 | -2
N#Cc1ccccc1-c1ccccc1C(=O)NCc1ccccc1F | 0 | -1 | -8 | -7 | 0 | -20
COc1ccccc1CNC(=O)c1ccccc1OCc1ccccc1Cl | 32* | 29 | 13 | 24 | 12 | -13
O=C(NCc1cccnc1)c1nc2c(s1)CCCN2c1ncccn1 | -7 | -7 | -17 | -1 | 3 | 2
CSc1nc2ncn(CC(=O)Nc3cccc(Cl)c3)c(=O)c2s1 | 17 | 1 | 33* | 60* | 0 | 4
COc1ccccc1CNC(=O)CCCCn1c(=O)c2ccccc2n(CC(=O)Nc2ccc(C)cc2C)c1=O | 42* | 16 | 46* | 21 | 50* | 16
CCOc1ccc(-c2cc3c(=O)n(CC(=O)Nc4ccccc4OC)ccn3n2)cc1 | 6 | -1 | -2 | 2 | 0 | 2
O=C(Cn1cc(C(=O)C2CC2)c2ccccc21)NCc1ccc2c(c1)OCO2 | 6 | 51* | 69* | 83* | 13 | 9
O=S(=O)(CCN1CCN(c2ccccc2)CC1)c1ccc(F)cc1 | 25 | 10 | 28 | 17 | -1 | 3
O=C(Nc1nc2c(s1)CN(C(=O)c1cnn(-c3ccccc3)n1)CC2)C1CCCO1 (centres undefined) | -11 | 7 | -187 | 1 | -3 | 6
CCC(=O)N1CCCc2cc(S(=O)(=O)CCC(=O)NC3CCCCC3)ccc21 | 8 | 5 | 13 | 8 | 2 | 6
Cc1ccn(-c2ccc(NC(=O)c3ccccc3Sc3ccccc3C#N)cc2)n1 | 35* | 38* | 12 | 50* | 7 | 9
Cc1cc(=O)n(CC(=O)Nc2ccccc2)c(Nc2ccc(F)cc2)n1 | 63* | 43* | -3 | 69* | 10 | -8
CC1CS(=O)(=O)N(c2ccc(C(=O)Nc3ccc4c(c3)OCCO4)cc2)C1=O (centres undefined) | 17 | 79* | 3 | 56* | 2 | 1
CCn1nc(C)cc1C(=O)N1C[C@H](OCC2CC2)[C@H]2OCCC[C@H]21 | -7 | 0 | -61 | -15 | 0 | -8
Cc1ccc(Cn2c(C(=O)Nc3cccnc3)cc3sccc32)cc1 | 22 | 8 | 43* | 42* | 3 | 8
Cc1ccccc1CSCC(=O)Nc1ccc2[nH]c(=O)[nH]c2c1 | 42* | 32* | 0 | 45* | 10 | 6
COc1cccc(NC(=O)Cn2c(=O)n(CCCC(=O)NCc3ccco3)c(=O)c3ccccc32)c1 | 7 | 15 | 4 | 44* | 5 | -1
Cc1ccc(-n2c(C)cc(/C=C3\C(=N)N4N=C(COc5ccccc5C)SC4=NC3=O)c2C)cc1 | i | -215 | -45 | -189 | 3 | 11
O=C1c2ccccc2C2c3[nH]c4ccccc4c3C(c3ccc4c(c3)OCO4)CN12 (centres undefined) | -25 | 13 | -60 | 33* | -1 | -18
COc1ccc(Cn2cccc(-c3nc(C4CC4)no3)c2=O)cc1F | 10 | 31* | 8 | 1 | 0 | 1

Screens from PubChem BioAssay.
